From PubChem BioAssay (EPA / NIEHS) come the findings set out here.

What all share (conditions): mRNA level, 48 h; actives raise or lower the signal
Read-out in experiment [1]: Bcl-2 (BAD) gene, BAD (gene 572)
In words: LTEA_HepaRG_BAD: Life Technologies and Expression Analysis (LTEA) Assay for Bcl-2 (BAD) gene using HepaRG (AID 2283469). Put shortly:
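HepaRG, 48 h exposure, 8-pt half-log curve from 100 uM in 0.5% DMSO, duplicates. Readout: TaqMan qRT-PCR for BAD mRNA, housekeeping-normalised (ACTB/GAPDH/POLR2A); gain or loss fitted against DMSO baseline.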

Read-out in experiment [2]: Bcl-2 (BAX) gene, BAX (gene 581)
As to the kind of experiment: LTEA_HepaRG_BAX: Life Technologies and Expression Analysis (LTEA) Assay for Bcl-2 (BAX) gene using HepaRG (AID 2283470). Put shortly: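 qRT-PCR read-out of BAX mRNA, normalized to three housekeeping genes, after 48 h chemical exposure of human HepaRG cells in serum-free induction medium; eight-point half-log series, top 100 uM, 0.5% DMSO vehicle; bidirectional fit versus DMSO.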

Read-out in experiment [3]: adenosine kinase (ADK) gene, ADK (gene 132)
As to the kind of experiment: LTEA_HepaRG_ADK: Life Technologies and Expression Analysis (LTEA) Assay for adenosine kinase (ADK) gene using HepaRG (AID 2283471). Put shortly: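 ADK expression quantified by qRT-PCR, normalised to three housekeeping genes, after 48 h exposure of HepaRG cells to eight concentrations (top 100 uM, half-log steps, duplicate, 0.5% DMSO). Up- or down-regulation fitted relative to vehicle.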

Read-out in experiment [4]: Alpha-fetoprotein (AFP) gene, AFP (gene 174)
As to the kind of experiment: LTEA_HepaRG_AFP: Life Technologies and Expression Analysis (LTEA) Assay for Alpha-fetoprotein (AFP) gene using HepaRG (AID 2283472). In outline:
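qRT-PCR (Fluidigm TaqMan) readout of AFP transcript, normalized to three housekeeping genes, fitted bidirectionally against 0.5% DMSO baseline. HepaRG cells received chemicals for 48 h in serum-free induction medium, top concentration 100 uM, half-log steps.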

Read-out in the next experiment: BCL2L11 (gene 10018)
In words: LTEA_HepaRG_BCL2L11: Life Technologies and Expression Analysis (LTEA) Assay for Bcl-2 (BCL2L11) gene using HepaRG (AID 2283473). Put shortly: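 BCL2L11 transcript levels are measured by Fluidigm qRT-PCR, normalized to three housekeeping genes. HepaRG cultures were plated 48 h, then treated 48 h with test chemical (top 100 uM, half-log, 0.5% DMSO vehicle); curves were fitted bidirectionally against DMSO.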

Read-out in experiment [5]: Apolipoprotein A-V (APOA5) gene, APOA5 (gene 116519)
In words: LTEA_HepaRG_APOA5: Life Technologies and Expression Analysis (LTEA) Assay for Apolipoprotein A-V (APOA5) gene using HepaRG (AID 2283474). In outline:
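APOA5 transcript levels were quantified by qRT-PCR, normalized to three housekeeping genes, after 48 h chemical treatment of HepaRG cells (8 points, 100 uM maximum, half-log steps, 0.5% DMSO). Curves fitted in both directions against vehicle.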

Read-out in experiment [6]: Apoptosis regulator Bcl-2 (Homo sapiens) (UniProt P10415)
As to the kind of experiment: LTEA_HepaRG_BCL2: Life Technologies and Expression Analysis (LTEA) Assay for Bcl-2 gene using HepaRG (AID 2283475). Put shortly: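 qRT-PCR read-out (Fluidigm TaqMan) of BCL2 transcript, normalised to three housekeeping genes, after 48 h chemical exposure of HepaRG cells; 8-point half-log series, top 100 uM, 0.5% DMSO vehicle. Gain or loss of signal fitted relative to DMSO baseline.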

Read-out in experiment [7]: Bcl-2 (BID) gene, BID (gene 637)
In words: LTEA_HepaRG_BID: Life Technologies and Expression Analysis (LTEA) Assay for Bcl-2 (BID) gene using HepaRG (AID 2283476). Put shortly:
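HepaRG, 48 h exposure, 8-pt half-log series, top 100 uM, 0.5% DMSO vehicle, duplicates. Readout: BID mRNA by TaqMan qRT-PCR; housekeeping-normalized; bidirectional curve fit vs DMSO baseline.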

Read-out in the next experiment: Caspase-3 (Homo sapiens) (UniProt P42574)
As to the kind of experiment: LTEA_HepaRG_CASP3: Life Technologies and Expression Analysis (LTEA) Assay for cysteine-aspartic acid protease (CASP3) using HepaRG (AID 2283477). In outline:
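Expression of CASP3 was quantified by TaqMan qRT-PCR against three housekeeping genes (ACTB, GAPDH, POLR2A), bidirectionally versus 0.5% DMSO. HepaRG cultures received compounds in duplicate, top 100 uM with half-log steps, for 48 h in serum-free induction medium.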

Read-out in experiment [8]: Cytochrome P450 (CYP24A1), CYP24A1 (gene 1591)
In words: LTEA_HepaRG_CYP24A1: Life Technologies and Expression Analysis (LTEA) Assay for Cytochrome P450 (CYP24A1) using HepaRG (AID 2283478). In outline: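 mRNA of CYP24A1 quantified by TaqMan qRT-PCR (ACTB/GAPDH/POLR2A normalization) after 48 h chemical exposure of HepaRG cells, top concentration 100 uM, half-log steps, 0.5% DMSO vehicle, duplicates. Curves fitted bidirectionally against DMSO baseline.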

Read-out in experiment [9]: Cytochrome P450 (CYP1A2), CYP1A2 (gene 1544)
As to the kind of experiment: LTEA_HepaRG_CYP1A2: Life Technologies and Expression Analysis (LTEA) Assay for Cytochrome P450 (CYP1A2) using HepaRG (AID 2283479). In outline: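 CYP1A2 transcript measured by TaqMan qRT-PCR against three housekeeping genes after 48-hour chemical exposure of HepaRG cells. Eight-point half-log series topping at 100 uM in 0.5% DMSO, duplicates; gain or loss fitted relative to vehicle.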

Read-out in experiment [10]: Cytochrome P450 (CYP2B6), CYP2B6 (gene 1555)
As to the kind of experiment: LTEA_HepaRG_CYP2B6: Life Technologies and Expression Analysis (LTEA) Assay for Cytochrome P450 (CYP2B6) using HepaRG (AID 2283481). Put shortly:
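CYP2B6 transcript level quantified by qRT-PCR against three housekeeping genes, fitted bidirectionally relative to DMSO. HepaRG cultures received chemicals for 48 h, 8-point half-log series from 100 uM in 0.5% DMSO, duplicate wells, serum-free induction medium.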

Read-out in experiment [11]: Cytochrome P450 2C19 (Homo sapiens) (UniProt P33261)
As to the kind of experiment: LTEA_HepaRG_CYP2C19: Life Technologies and Expression Analysis (LTEA) Assay for CYP2C19 using HepaRG (AID 2283482). In outline:
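CYP2C19 transcript levels by qRT-PCR, normalized to three housekeeping genes, in HepaRG cells after 48 h chemical exposure. Eight-point half-log series topping at 100 uM, 0.5% DMSO vehicle. Increases and decreases both fitted against DMSO.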

Read-out in the next experiment: CYP2C8 (gene 1558)
In words: LTEA_HepaRG_CYP2C8: Life Technologies and Expression Analysis (LTEA) Assay for CYP2C8 using HepaRG (AID 2283483). Put shortly: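 HepaRG (human liver line), 48 h chemical exposure, 8-pt half-log series from 100 uM, 0.5% DMSO vehicle. Readout: CYP2C8 transcript by qRT-PCR, housekeeping-normalized. Bidirectional fit vs DMSO baseline.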

Read-out in the next experiment: CYP2C9 (gene 1559)
In words: LTEA_HepaRG_CYP2C9: Life Technologies and Expression Analysis (LTEA) Assay for CYP2C9 using HepaRG (AID 2283484). Put shortly: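 HepaRG, 48 h dosing, 8-pt half-log series, top 100 uM, 0.5% DMSO vehicle. Read-out: CYP2C9 transcript by TaqMan qRT-PCR, housekeeping-normalized (ACTB/GAPDH/POLR2A). Gain or loss fitted vs DMSO baseline.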

Read-out in a further experiment: CYP2E1 (gene 1571)
In words: LTEA_HepaRG_CYP2E1: Life Technologies and Expression Analysis (LTEA) Assay for CYP2E1 using HepaRG (AID 2283485). In outline:
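CYP2E1 transcript was measured by TaqMan qRT-PCR in human HepaRG cultures after 48 h chemical exposure (top 100 uM, half-log steps, 0.5% DMSO vehicle). Housekeeping-gene normalization; gain or loss fitted relative to DMSO baseline.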

Read-out in the next experiment: CYP4A11 (gene 1579)
In words: LTEA_HepaRG_CYP4A11: Life Technologies and Expression Analysis (LTEA) Assay for CYP4A11 using HepaRG (AID 2283486). In outline:
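Readout is CYP4A11 transcript level by qRT-PCR, normalized to three housekeeping genes and fitted bidirectionally against 0.5% DMSO. Human HepaRG cells were treated 48 h, in duplicate, with an 8-point half-log series topping at 100 uM.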

Read-out in experiment [12]: Cytochrome P450 3A4 (Homo sapiens) (UniProt P08684)
As to the kind of experiment: LTEA_HepaRG_CYP3A4: Life Technologies and Expression Analysis (LTEA) Assay for CYP3A4 using HepaRG (AID 2283487). Put shortly: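 Differentiated HepaRG cells, plated 48 h, then dosed 48 h in serum-free induction medium with 0.5% DMSO, 8 half-log concentrations up to 100 uM, duplicate. CYP3A4 mRNA by qRT-PCR, normalized to ACTB/GAPDH/POLR2A; bidirectional fit versus DMSO.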

Read-out in experiment [13]: DNA damage-inducible transcript 3 (DDIT3), DDIT3 (gene 1649)
In words: LTEA_HepaRG_DDIT3: Life Technologies and Expression Analysis (LTEA) Assay for DNA damage-inducible transcript 3 (DDIT3) using HepaRG (AID 2283488). Put shortly:
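qRT-PCR readout (Fluidigm TaqMan), housekeeping-normalized to ACTB, GAPDH, POLR2A. HepaRG cells, 48 h exposure, 8-point half-log series from 100 uM in 0.5% DMSO, duplicates. Gain or loss of signal fitted against DMSO baseline.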

Read-out in experiment [14]: cysteine-aspartic acid protease (CASP8), CASP8 (gene 841)
In words: LTEA_HepaRG_CASP8: Life Technologies and Expression Analysis (LTEA) Assay for cysteine-aspartic acid protease (CASP8) using HepaRG (AID 2283480). In outline:
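qRT-PCR readout of CASP8 mRNA, normalized to three housekeeping genes, after 48 h chemical exposure of HepaRG cells; 8-point half-log series, top 100 uM, 0.5% DMSO vehicle. Bidirectional curve fitting against DMSO baseline.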

The source made the active and inactive calls. The calls were made as follows: active = hit-call score of the fitted dose curve at least 0.9, where 1 is the maximum; inactive = score below 0.9.

Chain of Cytochrome P450 2C19 (Homo sapiens) (P33261 whole entry, looked up): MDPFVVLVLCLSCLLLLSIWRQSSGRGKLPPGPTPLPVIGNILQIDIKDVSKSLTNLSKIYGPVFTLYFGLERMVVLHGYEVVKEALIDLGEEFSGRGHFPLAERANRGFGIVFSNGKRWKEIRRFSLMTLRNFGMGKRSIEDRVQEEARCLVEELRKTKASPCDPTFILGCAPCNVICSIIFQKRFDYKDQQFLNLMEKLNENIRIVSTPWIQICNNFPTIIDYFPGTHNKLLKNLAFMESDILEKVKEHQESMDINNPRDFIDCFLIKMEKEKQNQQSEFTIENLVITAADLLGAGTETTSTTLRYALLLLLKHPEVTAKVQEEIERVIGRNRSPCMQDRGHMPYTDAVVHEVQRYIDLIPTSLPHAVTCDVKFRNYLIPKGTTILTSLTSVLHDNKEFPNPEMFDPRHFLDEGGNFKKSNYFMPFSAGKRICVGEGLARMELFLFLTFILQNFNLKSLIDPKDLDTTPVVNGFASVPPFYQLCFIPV
Chain of Cytochrome P450 3A4 (Homo sapiens) (P08684 whole entry, looked up): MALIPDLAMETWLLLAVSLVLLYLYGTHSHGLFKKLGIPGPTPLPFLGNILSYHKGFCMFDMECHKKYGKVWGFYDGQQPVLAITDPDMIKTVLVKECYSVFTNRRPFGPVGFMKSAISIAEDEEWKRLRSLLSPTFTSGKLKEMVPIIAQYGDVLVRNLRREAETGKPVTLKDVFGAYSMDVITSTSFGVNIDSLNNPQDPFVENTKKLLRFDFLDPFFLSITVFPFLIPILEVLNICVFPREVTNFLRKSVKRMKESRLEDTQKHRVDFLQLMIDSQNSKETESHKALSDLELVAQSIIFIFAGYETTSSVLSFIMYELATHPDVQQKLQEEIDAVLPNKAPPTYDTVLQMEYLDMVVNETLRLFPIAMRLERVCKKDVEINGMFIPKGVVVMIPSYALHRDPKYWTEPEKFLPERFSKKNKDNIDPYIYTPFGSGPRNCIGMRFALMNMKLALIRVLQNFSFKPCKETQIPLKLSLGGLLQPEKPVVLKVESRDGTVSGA
Chain of Apoptosis regulator Bcl-2 (Homo sapiens) (P10415 whole entry, looked up): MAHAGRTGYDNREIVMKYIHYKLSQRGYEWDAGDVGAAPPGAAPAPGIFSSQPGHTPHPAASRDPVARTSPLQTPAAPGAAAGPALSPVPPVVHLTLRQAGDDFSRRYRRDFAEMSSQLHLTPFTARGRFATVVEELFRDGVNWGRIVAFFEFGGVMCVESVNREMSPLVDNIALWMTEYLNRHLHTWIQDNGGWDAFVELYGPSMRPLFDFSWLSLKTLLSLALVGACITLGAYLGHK
Chain of Caspase-3 (Homo sapiens) (P42574 whole entry, looked up): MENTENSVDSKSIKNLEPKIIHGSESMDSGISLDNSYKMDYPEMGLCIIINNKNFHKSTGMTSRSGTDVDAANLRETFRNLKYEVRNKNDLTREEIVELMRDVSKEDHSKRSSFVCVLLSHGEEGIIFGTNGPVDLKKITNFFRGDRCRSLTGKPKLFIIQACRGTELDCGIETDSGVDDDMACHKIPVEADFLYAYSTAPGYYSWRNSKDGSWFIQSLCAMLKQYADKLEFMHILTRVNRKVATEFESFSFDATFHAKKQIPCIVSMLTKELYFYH

For `O=C(O)CCCCC(=O)O`, the result (in experiment [1]; in [2]; in experiment [3]; in [4]; with BCL2L11 (gene 10018); in experiment [5]) was inactive. Besides, the call (in experiment [6]; in experiment [7]; with Caspase-3 (Homo sapiens); in experiment [8]; in [9]; in experiment [10]) was inactive. Moreover, the molecule was classed as inactive (in [11]; in the experiment with CYP2C8 (gene 1558); with CYP2C9 (gene 1559); with CYP2E1 (gene 1571); with CYP4A11 (gene 1579); in experiment [12]). Besides, the result in [13] was inactive.

With `CCCCCCCCCCCCCCCC`, the call (in experiment [1]; in [2]; in experiment [3]; in experiment [4]; in the experiment with BCL2L11 (gene 10018); in experiment [5]) was inactive. Moreover, the outcome (in [6]; in experiment [7]; with Caspase-3 (Homo sapiens); in [8]; in experiment [14]; in experiment [10]) was inactive. The molecule was called inactive (in experiment [11]; in the experiment with CYP2C8 (gene 1558); in the experiment with CYP2E1 (gene 1571); with CYP4A11 (gene 1579); in experiment [12]; in experiment [13]). For the same molecule, the AC50 (in general, the midpoint of the concentration-response curve, whichever way the signal moves) in [9] was 50000 nM (active).

With `Cc1nc(C)nc(N2C[C@@H](C)N(c3ccnc([C@@H](C)O)n3)[C@@H](C)C2)n1`, the outcome (in experiment [1]; in experiment [2]; in experiment [3]; in experiment [4]; with BCL2L11 (gene 10018); in experiment [5]) was inactive. Besides, the outcome (in experiment [6]; in experiment [7]; with Caspase-3 (Homo sapiens); in experiment [8]; in experiment [9]; in experiment [14]) was inactive. Further, the result (in [11]; in the experiment with CYP2C8 (gene 1558); with CYP2E1 (gene 1571); in experiment [12]; in [13]) was inactive. Moreover, the AC50 in the experiment with CYP4A11 (gene 1579) is 9390 nM (active).

In the case of `Nc1nc(N)c2nc(CNc3ccc(C(=O)N[C@@H](CCC(=O)O)C(=O)O)cc3)cnc2n1`, the molecule was called inactive (in experiment [1]; in [2]; in [3]; with BCL2L11 (gene 10018); in [5]; in experiment [6]). Moreover, the outcome (in experiment [7]; in the experiment with Caspase-3 (Homo sapiens); in experiment [8]; in [14]; in experiment [10]; in experiment [11]) was inactive. Besides, the molecule was classed as inactive (with CYP2C8 (gene 1558); with CYP2C9 (gene 1559); with CYP4A11 (gene 1579); in experiment [12]; in [13]). In addition, the AC50 in [4] is 110 nM (active); in experiment [9], 99.8 nM (active); with CYP2E1 (gene 1571) it was 98 nM (active).
